Data published in the supplement of paper PMC4380459.

test system: tubulin (bovine brain); assay: tubulin polymerization end-point dOD, fold change relative to DMSO vehicle; higher = more polymerization (stabilization); conditions: 50 µM; 60 min; 37 °C
Procedure: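 In-vitro tubulin polymerization assay (Cytoskeleton HTS kit) with 4 mg/ml bovine brain tubulin in G-PEM buffer and compound at 50 uM (0.5% DMSO). Turbidity was read at 340 nm every minute for 1 h at 37 C. The end-point change in OD (dOD) was converted to % fold change relative to the DMSO vehicle (0%), and runs were scaled using DMSO and Taxol controls. The paper calls >20% an effect, 20-40% weak and >40% strong; positive values mean stabilization, negative values destabilization. Scale: negative = destabilization.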

COc1ccc(NC(=O)CSc2nc3cc4c(cc3cc2C#N)OCO4)c(OC)c1 was tested. Which “tubulin polymerization end-point dOD” value did it give?
The value was 23.6%.

With Cc1ccc2cc(CN(CC3CCCO3)C(=S)Nc3ccccc3)c(=O)[nH]c2c1 (stereo not given) as the compound, how does the “tubulin polymerization end-point dOD” value read?
Its value is 0.1%.

With COc1ccccc1Nc1nc(-c2ccc(S(C)(=O)=O)cc2)cs1 as the compound, how does the “tubulin polymerization end-point dOD” value read?
Its value is 104%.

With Cc1cnc(C(=O)Nc2ncc(Cc3ccc(C#N)cc3)s2)cn1 as the compound, how does the “tubulin polymerization end-point dOD” value read?
The value was -30.4%.

For COc1ccc(C2(C(=O)NC(C)c3nc(-c4ccncc4)n[nH]3)CC2)cc1 (stereo not given), which “tubulin polymerization end-point dOD” value is on record?
The value was -41.3%.

Cc1cc2ccccc2n2c(=O)n(CC(C)NC(=O)c3cnn(C)c3C)nc12 (stereo not given) was tested. Which “tubulin polymerization end-point dOD” value did it give?
The value was -1.81%.

For O=c1[nH]c(/C=C/c2ccccc2F)nc2ccccc12, which “tubulin polymerization end-point dOD” value is on record?
The value was 21.3%.

How did the “tubulin polymerization end-point dOD” value turn out when Cc1cnc(C(=O)Nc2ncc(Cc3cccc(C)c3Cl)s2)cn1 was run?
The value was -85.7%.

COc1ccc2nc(SCC(=O)NCCc3ccc(OC)c(OC)c3)c(C)cc2c1 was tested. Which “tubulin polymerization end-point dOD” value did it give?
Its value is -15%.

With CCc1cc2cc(OC)ccc2nc1SCC(=O)Nc1cc(C)ccc1OC as the compound, how does the “tubulin polymerization end-point dOD” value read?
The value was -2.45%.

For CCOc1ccc(C2=[NH+]c3ccccc3C(c3cccnc3)=NN2)cc1, which “tubulin polymerization end-point dOD” value is on record?
The value was 109%.

O=C(Nc1ccccc1Cl)N(Cc1cccs1)Cc1cc2cc3c(cc2[nH]c1=O)OCCO3 was tested. Which “tubulin polymerization end-point dOD” value did it give?
The value was -17.8%.

How did the “tubulin polymerization end-point dOD” value turn out when O=C(N/N=C/c1cccs1)c1n[nH]c2c1CCC2 was run?
Its value is 12.9%.

How did the “tubulin polymerization end-point dOD” value turn out when O=C(Nc1ccc(N2CCc3sccc3C2)nc1)c1ccccc1F was run?
The value was -40.4%.

For COc1ccc(NC(=O)N(Cc2cc3ccc(C)c(C)c3[nH]c2=O)CC2CCCO2)cc1 (stereo not given), which “tubulin polymerization end-point dOD” value is on record?
The value was 33.3%.

Which “tubulin polymerization end-point dOD” value does the source give for COc1ccc(CCNC(=O)CSc2nc3cc4c(cc3cc2C)OCO4)cc1OC here?
The value was -49.9%.

With Cc1cccc(Cc2cnc(NC(=O)c3ccc(Br)cc3)s2)c1 as the compound, how does the “tubulin polymerization end-point dOD” value read?
The value was -17.2%.

Which “tubulin polymerization end-point dOD” value does the source give for O=C1CCCN1Cc1ccc(-c2ccccc2CNc2ncccn2)cc1 here?
Its value is -32.9%.

Which “tubulin polymerization end-point dOD” value does the source give for O=C(Nc1ccc(N2CCc3sccc3C2)nc1)c1ccccc1Br here?
The value was 14.9%.

For Cc1ccc(/C=N/NC(=O)c2c(C)nc3ccc(Cl)cn23)cc1, which “tubulin polymerization end-point dOD” value is on record?
Its value is -21.2%.

Which “tubulin polymerization end-point dOD” value does the source give for O=c1[nH]c(/C=C/c2ccccc2)nc2sc3c(c12)CCCCC3 here?
Its value is 16.8%.

Which “tubulin polymerization end-point dOD” value does the source give for COc1ccc(C2=NOC(=O)/C2=N/Nc2ccc(Cl)cc2)cc1 here?
The value was 19%.

With O=C(Nc1ncc(Cc2ccc(Cl)cc2)s1)c1cnccn1 as the compound, how does the “tubulin polymerization end-point dOD” value read?
Its value is -97.6%.

For COc1cccc(/C=C(/Cl)c2nc3cc(OC)c(OC)cc3c(=O)[nH]2)c1, which “tubulin polymerization end-point dOD” value is on record?
Its value is 42.1%.

Which “tubulin polymerization end-point dOD” value does the source give for CS(=O)(=O)N1CCCc2cc(C(=O)Cn3cnc4scc(-c5ccc(F)cc5)c4c3=O)ccc21 here?
The value was -30.9%.

For O=C(Nc1ncc(Cc2ccc(Cl)cc2)s1)c1cccnc1, which “tubulin polymerization end-point dOD” value is on record?
Its value is 7.93%.

How did the “tubulin polymerization end-point dOD” value turn out when COc1ccc2cc(CNc3ncnc4[nH]ncc34)ccc2c1 was run?
The value was -12.6%.

Which “tubulin polymerization end-point dOD” value does the source give for O=C(Nc1ccc(N2CCCCCC2)cc1)C1COc2ccccc2C1 (stereo not given) here?
Its value is 37.7%.

With O=C(Nc1ncc(Cc2ccc(Cl)cc2Cl)s1)c1cnccn1 as the compound, how does the “tubulin polymerization end-point dOD” value read?
The value was 6.51%.

For Cc1cc2cc3c(cc2nc1SCC(=O)NC1CCCC1)OCCO3, which “tubulin polymerization end-point dOD” value is on record?
Its value is 10.3%.

CC1Oc2nc3ccccc3cc2CN(Cc2ccc(F)cc2)C1=O (stereo not given) was tested. Which “tubulin polymerization end-point dOD” value did it give?
The value was 3.19%.

Which “tubulin polymerization end-point dOD” value does the source give for COc1cc(CNc2ccc(Br)cc2)cc(OC)c1OC here?
The value was -37.3%.

Which “tubulin polymerization end-point dOD” value does the source give for CCOc1ccc2nc(SCC(=O)Nc3ccc(OC)cc3OC)c(C)cc2c1 here?
Its value is 14.5%.

For Cc1ccc(/C=N/NC(=O)c2ccc3c(c2)OCO3)cc1, which “tubulin polymerization end-point dOD” value is on record?
The value was -38.5%.

Which “tubulin polymerization end-point dOD” value does the source give for CCc1ccccc1NC(=O)CSc1nc2cc3c(cc2cc1CC)OCO3 here?
Its value is -65%.

Which “tubulin polymerization end-point dOD” value does the source give for O=C(c1cncn1-c1ccccc1)N1CCN(c2cccc(Cl)c2)CC1 here?
Its value is -50%.

Which “tubulin polymerization end-point dOD” value does the source give for COc1ccc(CNc2c(-c3ccc(O)cc3O)nc3cnccn23)cc1 here?
The value was 30.8%.

For CC(=O)c1c(C)[nH]c(C(=O)Nc2ccc(N3CCCC3=O)cc2)c1C, which “tubulin polymerization end-point dOD” value is on record?
Its value is -9.36%.

For Cc1cc2nc(/C=C/c3ccsc3)sc2cc1C, which “tubulin polymerization end-point dOD” value is on record?
The value was 237%.

How did the “tubulin polymerization end-point dOD” value turn out when O=C(Nc1ccc(Cl)cc1)N(Cc1cc2cc3c(cc2[nH]c1=O)OCCO3)CC1CCCO1 (stereo not given) was run?
Its value is -20.7%.
